Where “and” joins values, the source holds several entries; their conditions need not be identical. Equal values may be shown once. Inconclusive results are not listed. Some structures have more than one record in an assay (separate samples or runs), and their calls can disagree. Calls of active or inactive are those of the source. How the source made its calls, unless noted: active means hit-call score of the fitted dose curve at least 0.9, where 1 is the maximum; inactive means score below 0.9.
Experiments:
[1] = read-out: Interleukin-8 (IL8), CXCL8 (gene 3576); experiment: BSK_3C_IL8: BioMAP Diversity Plus: 3C Assay for Interleukin-8 (IL8) Biomarker Activity (AID 2283020); details: primary human endothelial cells (HUVEC); actives raise or lower the signal
How it was run: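 Human vascular endothelial cells (umbilical vein) in the 3C system; IL-8 level detected by ELISA at 24 h post-dose, with DMSO as baseline.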

[2] = read-out: Monokine induced gamma interferon (MIG), CXCL9 (gene 4283); experiment: BSK_3C_MIG: BioMAP Diversity Plus: 3C Assay for Monokine induced gamma interferon (MIG) Biomarker Activity (AID 2283021); details: primary human endothelial cells (HUVEC); actives raise or lower the signal
How it was run: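 After 24 h of treatment, human umbilical vein endothelial cultures (3C system) had their MIG biomarker level determined by ELISA, with DMSO serving as negative control.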

[3] = molecular target: human Vitamin D Receptor (VDR), VDR (gene 7421) (UniProt P11473); experiment: ATG_VDR_TRANS: Attagene TRANS-FACTORIAL HepG2 Assay for human Vitamin D Receptor (VDR) (AID 2283022; active means hit-call score of the fitted dose curve at least 0.9, where 1 is the maximum)
How it was run: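 HepG2 cells were transiently transfected with multiple GAL4-UAS reporter units, so signal reflects exogenous chimeric receptor-Gal4 activity. After 24 h compound exposure, reporter mRNA was measured by RT-PCR, fluorescent labelling and capillary electrophoresis, fitted for gain of signal versus DMSO.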

[4] = BSK_3C_SRB: Viability Assessment in the BioMAP Diversity Plus: 3C Assay (AID 2283023); details: primary human endothelial cells (HUVEC);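 further: fitted both ways against DMSO so a hit may be signal rise or drop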
How it was run: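 Primary human umbilical vein endothelial cells in the 3C system were read 24 h after compound dosing. Total protein was stained with 0.1% sulforhodamine B after 10% TCA fixation and read at 560 nm, with bidirectional fitting against DMSO as baseline.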

[5] = read-out: Matrix Metallopeptidase 1 (MMP1), MMP1 (gene 4312); experiment: BSK_BE3C_MMP1: BioMAP Diversity Plus: BE3C Assay for Matrix Metallopeptidase 1 (MMP1) Biomarker Activity (AID 2283024); details: primary human bronchial epithelial cells; actives raise or lower the signal
How it was run: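 Dose cells, wait 24 h, run MMP1 ELISA; cells are human bronchial epithelial primaries. Both increases and decreases relative to DMSO counted.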

[6] = BSK_4H_SRB: Viability Assessment in the BioMAP Diversity Plus: 4H Assay (AID 2283027); details: primary human endothelial cells (HUVEC);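 further: cells exposed to compound for 24 h before staining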
How it was run: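 Human umbilical vein endothelial cells were dosed with chemical and, after 24 h, fixed with 10% TCA, stained with 0.1% sulforhodamine B, and read at 560 nm to give total protein as a cytotoxicity measure. Bidirectional fitting relative to DMSO control.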

[7] = BSK_BE3C_SRB: Viability Assessment in the BioMAP Diversity Plus: BE3C Assay (AID 2283028); details: primary human bronchial epithelial cells
How it was run: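 Human primary bronchial epithelial cells were exposed to test chemicals for 24 h. Total protein in parallel cultures was then measured by staining with 0.1% sulforhodamine B after 10% TCA fixation, with absorbance read at 560 nm. Activity was fitted bidirectionally against DMSO.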

[8] = read-out: Thrombomodulin, THBD (gene 7056); experiment: BSK_3C_Thrombomodulin: BioMAP Diversity Plus: 3C Assay for Thrombomodulin Biomarker Activity (AID 2283029); details: primary human endothelial cells (HUVEC); actives raise or lower the signal
How it was run: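 Thrombomodulin ELISA, human primary HUVEC, 24 h post-dose; data fitted in both directions relative to DMSO.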

[9] = read-out: Urokinase-type plasminogen activator receptor (uPAR), PLAUR (gene 5329); experiment: BSK_4H_uPAR: BioMAP Diversity Plus: 4H Assay for Urokinase-type plasminogen activator receptor (uPAR) Biomarker Activity (AID 2283030); details: primary human endothelial cells (HUVEC); actives raise or lower the signal
How it was run: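 Primary human umbilical vein endothelial cells were exposed to chemical for 24 h before cell-surface uPAR was quantified by ELISA. Activity was fitted bidirectionally against the DMSO negative control baseline.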

[10] = read-out: Vascular endothelial growth factor receptor 2 (Homo sapiens) (UniProt P35968); experiment: BSK_4H_VEGFRII: BioMAP Diversity Plus: 4H Assay for Vascular endothelial growth factor receptor 2 (VEGFR2) Biomarker Activity (AID 2283031); details: primary human endothelial cells (HUVEC); actives raise or lower the signal
How it was run: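 Primary human umbilical vein endothelial cells in the BioMAP 4H system were dosed with test chemical, and 24 h later VEGFRII was measured by ELISA. Activity was fitted bidirectionally against DMSO as negative control and baseline.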

[11] = read-out: Human Leukocyte Antigen - DR isotype (HLADR), HLA-DRA (gene 3122); experiment: BSK_BE3C_HLADR: BioMAP Diversity Plus: BE3C Assay for Human Leukocyte Antigen - DR isotype (HLADR) Biomarker Activity (AID 2283032); details: primary human bronchial epithelial cells; actives raise or lower the signal
How it was run: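 Signal came from an ELISA for HLA-DR in human bronchial epithelial primary cells harvested 24 h after treatment; gain- and loss-of-signal fitting used DMSO controls as reference.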

[12] = read-out: Vascular cell adhesion molecule 1 (VCAM1), VCAM1 (gene 7412); experiment: BSK_4H_VCAM1: BioMAP Diversity Plus: 4H Assay for Vascular cell adhesion molecule 1 (VCAM1) Biomarker Activity (AID 2283033); details: primary human endothelial cells (HUVEC); actives raise or lower the signal;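 further: cell-surface VCAM-1 protein measured by ELISA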
How it was run: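 Endpoint derived from bidirectional fitting against DMSO controls of VCAM-1 ELISA signal in umbilical vein endothelial cells sampled at 24 h following treatment.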

[13] = read-out: Interferon-gamma inducible Protein 10 (IP10), CXCL10 (gene 3627); experiment: BSK_BE3C_IP10: BioMAP Diversity Plus: BE3C Assay for Interferon-gamma inducible Protein 10 (IP10) Biomarker Activity (AID 2283034); details: primary human bronchial epithelial cells; actives raise or lower the signal
How it was run: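 Using primary human bronchial epithelial cultures, the assay captures IP-10 by ELISA one day (24 h) after exposure. Parallel SRB staining of total protein flags overt cytotoxicity. Fits run bidirectionally relative to DMSO.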

[14] = read-out: Monokine induced gamma interferon (MIG), CXCL9 (gene 4283); experiment: BSK_BE3C_MIG: BioMAP Diversity Plus: BE3C Assay for Monokine induced gamma interferon (MIG) Biomarker Activity (AID 2283035); details: primary human bronchial epithelial cells; actives raise or lower the signal;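 further: MIG protein measured by ELISA in BE3C cultures after 24 h of dosing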
How it was run: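 ELISA read-out of MIG in human lung bronchial epithelial primary cultures, 24 h post-dosing. Bidirectional curve fit vs DMSO baseline.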

[15] = read-out: Plasminogen activator inhibitor-1 (PAI1), SERPINE1 (gene 5054); experiment: BSK_BE3C_PAI1: BioMAP Diversity Plus: BE3C Assay for Plasminogen activator inhibitor-1 (PAI1) Biomarker Activity (AID 2283037); details: primary human bronchial epithelial cells; actives raise or lower the signal
How it was run: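 PAI-1 biomarker levels in treated human bronchial epithelial cells are determined by ELISA at 24 h. Both increases and decreases relative to DMSO are fitted.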

[16] = read-out: urokinase plasminogen activator (uPA), PLAU (gene 5328); experiment: BSK_BE3C_uPA: BioMAP Diversity Plus: BE3C Assay for urokinase plasminogen activator (uPA) Biomarker Activity (AID 2283038); details: primary human bronchial epithelial cells; actives raise or lower the signal;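 further: uPA protein level quantified by ELISA in cell cultures; uPA read one day after compound addition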
How it was run: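 Human primary bronchial epithelial cells were exposed to chemical for 24 h, then uPA levels were measured by ELISA. Responses were fitted bidirectionally against DMSO as negative control and baseline. Parallel SRB staining of total protein gauged overt cytotoxicity.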

[17] = read-out: Urokinase-type plasminogen activator receptor (uPAR), PLAUR (gene 5329); experiment: BSK_BE3C_uPAR: BioMAP Diversity Plus: BE3C Assay for Urokinase-type plasminogen activator receptor (uPAR) Biomarker Activity (AID 2283039); details: primary human bronchial epithelial cells; actives raise or lower the signal;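 further: cells exposed to compound for one day before measurement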
How it was run: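 A uPAR ELISA serves as the readout, taken 24 h after treating primary human bronchial epithelial cells. Responses in either direction are fitted against DMSO, which defines baseline activity.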

[18] = BSK_3C_Vis: BioMAP Diversity Plus: 3C Assay for Morphology Visualization (AID 2283025); details: primary human endothelial cells (HUVEC);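 further: light microscopy image of cell morphology used as background control; fitted both ways so gain or loss versus DMSO counts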
How it was run: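 Endothelial cells from human umbilical vein were treated with test chemicals for 24 h and inspected by light microscopy for changes in cell conformation.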

[19] = read-out: Pselectin, SELP (gene 6403); experiment: BSK_4H_Pselectin: BioMAP Diversity Plus: 4H Assay for Pselectin Biomarker Activity (AID 2283026); details: primary human endothelial cells (HUVEC); actives raise or lower the signal
How it was run: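 Human vascular endothelium from umbilical vein; P-selectin measured by ELISA at 24 h post-dose, with cytotoxicity checked by sulforhodamine B total-protein staining in parallel cultures (0.1% SRB after 10% TCA fixation, read at 560 nm).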

[20] = read-out: Transforming growth factor beta 1 (TGFb1), TGFB1 (gene 7040); experiment: BSK_BE3C_TGFb1: BioMAP Diversity Plus: BE3C Assay for Transforming growth factor beta 1 (TGFb1) Biomarker Activity (AID 2283036;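 further: TGF-b1 protein level measured by ELISA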); details: primary human bronchial epithelial cells; actives raise or lower the signal
How it was run: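 In this human primary bronchial epithelial system, an ELISA quantified TGF-b1 one day after dosing. Endpoint changes in either direction were fitted relative to DMSO.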

Measured: AC50

Sequence of human Vitamin D Receptor (VDR), VDR (gene 7421) (P11473 whole entry, looked up, the tested form may be a part): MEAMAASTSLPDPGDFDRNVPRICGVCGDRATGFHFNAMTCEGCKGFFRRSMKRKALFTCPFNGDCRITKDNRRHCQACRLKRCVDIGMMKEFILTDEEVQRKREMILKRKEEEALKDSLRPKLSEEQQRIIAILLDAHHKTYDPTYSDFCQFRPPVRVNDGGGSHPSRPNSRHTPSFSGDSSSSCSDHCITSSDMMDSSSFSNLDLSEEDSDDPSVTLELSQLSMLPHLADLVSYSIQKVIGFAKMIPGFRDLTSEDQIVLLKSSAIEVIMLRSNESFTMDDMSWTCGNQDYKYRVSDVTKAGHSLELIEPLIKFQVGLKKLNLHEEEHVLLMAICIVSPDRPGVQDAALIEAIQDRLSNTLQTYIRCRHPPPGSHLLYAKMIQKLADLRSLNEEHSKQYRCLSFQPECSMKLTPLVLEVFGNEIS

O=C(O)CCC(F)(F)C(F)(F)C(F)(F)C(F)(F)C(F)(F)C(F)(F)C(F)(F)F
inactive: [1] | [2] | [3] | [4] | [6] | [7] | [8] | [9] | [10] | [12] | [13] | [14] | [15] | [16] | [17]
active: [5] 3.33 µM and 3.8 µM | [11] 2.48 µM and 3.33 µM | [13] 2.32 µM

CCN(CC)c1ccc2c(c1)Oc1cc(N(CC)CC)ccc1C21OC(=O)c2ccccc21
active: [1] 4.05 µM | [4] 5.74 µM | [18] 19.9 µM | [13] 1.98 µM
not listed: [3] | [14]
inactive: all other assays above

O=S(=O)(O)CCC(F)(F)C(F)(F)C(F)(F)C(F)(F)C(F)(F)C(F)(F)C(F)(F)C(F)(F)F
active: [4] 25.6 µM | [5] 11.1 µM and 15.4 µM | [11] 20.4 µM and 25.3 µM | [13] 16.8 µM and 24.1 µM | [15] 8.09 µM
inactive: [1] | [2] | [4] | [6] | [7] | [8] | [9] | [10] | [12] | [15] | [16] | [17]

CO[Si](C)(CCC(F)(F)C(F)(F)C(F)(F)C(F)(F)C(F)(F)C(F)(F)F)OC
not listed: [14] | [18] | [19] | [20]
inactive: all other assays above

CCCCCCCC/C=C\CCCCCCCC(=O)OCC(O)CO (centres undefined)
inactive: [3]

CN(N=O)C(=O)N[C@@H]1[C@@H](O)[C@H](O)[C@@H](CO)O[C@@H]1O
inactive: [3]

OCC1CCCO1 (centres undefined)
inactive: [3]

CC1=CCC(=O)O1
inactive: [3]

NC(=O)C(F)(F)C(F)(F)C(F)(F)C(F)F
not listed: [3] | [18] | [19] | [20]
inactive: all other assays above
